# Most compounds without a hit are left out; they make up all but 18% or so of the library.
# TDP1 cell noCPT – qHTS for Inhibitors of human tyrosyl-DNA phosphodiesterase 1 (TDP1): qHTS in cells in absence of CPT | hit rate 15% among 420,000 | Potency, µM (top dose mostly 46.2 µM), most hits filed as inhibitors | AID 686978, 2013 | DT40 Tdp1-/- hTDP1 cells, no CPT, ATP luminescence, 48 h; further: nearly all actives have a fitted effect of over 55% in size
#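 Growth kinetics read by CellTiter-Glo luminescence after ≥48 hr at 37 °C. Cells: DT40 Tdp1-/- stably carrying human TDP1, 400 per well, compound exposure in the absence of CPT (DMSO vehicle).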
# RORg inh – qHTS for inhibitors of ROR gamma transcriptional activity. Drosophila S2 Gal4-RORgamma UAS-luciferase reporter, 20 h. Potency, µM (titrated, usually from 53.6 µM), usual class: inhibitors. AID 2551, 2010. hit rate 5.4% among 310,000. Nuclear receptor ROR-gamma (Mus musculus), P51450; further: nearly all actives have a fitted effect of over 60% in size
# Target sequence (P51450 whole entry, looked up, the tested form may be a part): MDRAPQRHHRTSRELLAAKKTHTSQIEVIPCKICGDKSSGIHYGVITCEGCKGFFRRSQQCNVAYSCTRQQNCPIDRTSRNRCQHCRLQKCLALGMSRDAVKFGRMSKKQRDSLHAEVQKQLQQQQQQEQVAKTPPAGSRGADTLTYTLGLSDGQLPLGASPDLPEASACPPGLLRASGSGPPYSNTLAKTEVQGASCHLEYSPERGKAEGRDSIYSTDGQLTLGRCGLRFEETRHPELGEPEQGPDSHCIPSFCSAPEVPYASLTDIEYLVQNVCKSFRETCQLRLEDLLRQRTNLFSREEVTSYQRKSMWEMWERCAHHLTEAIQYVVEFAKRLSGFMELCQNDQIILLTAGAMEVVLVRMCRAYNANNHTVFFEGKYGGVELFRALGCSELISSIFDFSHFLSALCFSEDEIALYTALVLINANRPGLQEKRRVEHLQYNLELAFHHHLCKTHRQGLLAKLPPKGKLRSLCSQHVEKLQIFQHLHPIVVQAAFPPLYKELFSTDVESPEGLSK
#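 Stably transfected Drosophila Schneider cells are the test system, with ROR gamma fused to Gal4 and luciferase under UAS control; luminescence is read after 20 hr of 700 uM copper sulfate induction at ambient temperature.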
# TDP1 cell CPT – qHTS for Inhibitors of human tyrosyl-DNA phosphodiesterase 1 (TDP1): qHTS in cells in presence of CPT; chicken DT40 Tdp1-/-;hTDP1 cells + 20 nM CPT, ATP luminescence, 48 h; Potency, µM (top dose mostly 46.2 µM), hits mostly inhibitors; hit rate 12% among 420,000; AID 686979, 2013; further: nearly all actives have a fitted effect of over 55% in size
#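 Cell growth measured by CellTiter-Glo luminescence after a minimum 48 h, 37 C compound exposure with 20 nM CPT in Tdp1-knockout DT40 cells stably expressing hTDP1, seeded 400/well; qHTS titration format.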
# LDHA inh – qHTS assay for inhibitors of human lactate dehydrogenase; purified LDHA, NADH/diaphorase-resazurin fluorescence; stronger effect = lower value; AID 1347041, 2019; activity change, % (values are at about 110 or 230 µM); hit rate 0.15% among 480,000; in the data active means activity change below about -30%; inconclusive means mostly about -25% to -30%
#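 Resorufin fluorescence (ex540/em590), read at 0 and 20 min after diaphorase/resazurin addition, reports the NADH left after a 5 min room-temperature reaction of 2 nM human LDH5 with 0.06 mM NADH and 0.2 mM pyruvate.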
# IL-1B inflam inh – qHTS for Inhibitors of Inflammasome Signaling: IL-1-beta AlphaLISA Primary Screen; hit rate 4.7% among 360,000; activity change, % at 57.5 µM; THP-1 LPS/ATP IL-1B secretion, AlphaLISA, 16 h; stronger effect = lower value; in the data active means activity change below about -50%; inconclusive means mostly about -30% to -49%
#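 Secreted IL-1B measured by AlphaLISA bead assay after 16 h compound exposure of THP-1 cells; compounds (final up to 57.5 uM) added 1 h before LPS (250 ng/mL) and ATP (1.25 mM) stimulation; lower signal means less secretion.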
# VP16 counter – VP16 counterscreen qHTS for inhibitors of ROR gamma transcriptional activity; Drosophila S2 Gal4-VP16 UAS-luciferase, luminescence, 20 h; Potency, µM (highest dose often 53.6 µM), actives largely listed as inhibitors; hit rate 3.5% among 310,000;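 further: Gal4-VP16 expression switched on by copper sulfate through the metallothionein promoter; nearly all actives have a fitted effect of over 50% in size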
# A number is an active result; 0 = inactive; ? = inconclusive; - = not tested or not shown. Unless noted, the call rests on the fitted dose curve; in most records, active means well fitted curve in the direction sought with a large enough effect; inconclusive means small, poorly fitted or top-dose-only effect, or another doubt; inactive means no such curve, though single readings can be large; an effect the other way counts as inactive or inconclusive.
SMILES,TDP1 cell noCPT,RORg inh,TDP1 cell CPT,LDHA inh,IL-1B inflam inh,VP16 counter
CCOc1cc(C(=O)OC(C)C(N)=O)ccc1OCC(C)C (stereo unspecified),-,-,-,0,-,-
CC1=C(c2ccc(C(C)C)cc2)S(=O)(=O)NC1=NCc1ccccc1Br,13µM,-,?,0,-,-
Cc1ccsc1/C=C(\C#N)c1nc(-c2ccc3ccccc3c2)cs1,-,-,-,0,-,-
CN(C)c1ccc(/C=N/NC(=O)c2ccccc2Cl)cc1,7.31µM,0,5.8µM,0,?,?
CCOc1cccc(NCc2cc3c(C(C)(C)C)nn(-c4ccccc4)c3[nH]c2=O)c1,0,0,0,0,0,0
Cn1c(=O)[nH]c(=O)c2c1nc(CN1CCN(Cc3ccccc3)CC1)n2CCCO,-,-,-,0,-,-
COc1ccc(Nc2cc(C)nc3c(OC)cccc23)cc1,-,-,-,0,-,-
CC(=O)Nc1nnc([N+](=O)[O-])s1,18.4µM,-,18.4µM,0,0,-
CCC(C(=O)NCCC1=CCCCC1)n1nc(C)c2c(C)n(-c3ccccc3)nc2c1=O (stereo unspecified),25.9µM,4.47µM,?,0,0,0
CCCSc1ccccc1C(=O)N1CCN(C(=O)c2ccco2)CC1,0,0,0,0,0,0
CC(C)C[C@H]1CN([C@@H](Cc2ccc(O)cc2)CN2CCCC2CN2C(=S)NC[C@@H]2Cc2ccccc2)C(=S)N1CC1CCCCC1 (stereo partly specified),15µM,-,16µM,0,0,-
CCOc1ccc(CCNC(=O)C2CCN(C(=O)N3CC(CC)Oc4ccccc43)CC2)cc1 (stereo unspecified),14.6µM,-,14.6µM,0,-,-
O=C(CN1CCN(c2nccs2)CC1)NCc1ccc(F)cc1,-,-,-,0,-,-
